p53 reactivation: restores transcriptional activity of mutant p53; H1299 p53-A138V BP100-luciferase reporter, luminescence, 24 h; Potency, µM (doses to about 92.2 µM), for inactives: top-dose activity change, positive = activation, usual class: activators; 0.063% of 320,000 active; note: % of control where 0% means no effect; nearly all actives have a fitted effect of over 45% in size
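p53-null H1299 cells stably carrying temperature-sensitive p53-A138V and a BP100-luciferase reporter were pinned with compounds (4-point, 1:5 series) and held 24 hrs at 37 deg C. Luminescence was read 10 min after detection reagent.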
FLuc modulator: inhibits or activates purified firefly luciferase, miR-21 counter-screen. purified FLuc, Km substrates, luminescence inhibition. AID 588342. Potency, µM (titrated, usually from 57.5 µM), for the others: at the top dose activity change, negative = inhibition, usual class: inhibitors. 6.9% of 360,000 active. P08659;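 note: plate controls were vehicle for no effect and reference inhibitor for full effect; nearly all actives have a fitted effect of over 55% in size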
Target sequence (P08659 whole entry, looked up): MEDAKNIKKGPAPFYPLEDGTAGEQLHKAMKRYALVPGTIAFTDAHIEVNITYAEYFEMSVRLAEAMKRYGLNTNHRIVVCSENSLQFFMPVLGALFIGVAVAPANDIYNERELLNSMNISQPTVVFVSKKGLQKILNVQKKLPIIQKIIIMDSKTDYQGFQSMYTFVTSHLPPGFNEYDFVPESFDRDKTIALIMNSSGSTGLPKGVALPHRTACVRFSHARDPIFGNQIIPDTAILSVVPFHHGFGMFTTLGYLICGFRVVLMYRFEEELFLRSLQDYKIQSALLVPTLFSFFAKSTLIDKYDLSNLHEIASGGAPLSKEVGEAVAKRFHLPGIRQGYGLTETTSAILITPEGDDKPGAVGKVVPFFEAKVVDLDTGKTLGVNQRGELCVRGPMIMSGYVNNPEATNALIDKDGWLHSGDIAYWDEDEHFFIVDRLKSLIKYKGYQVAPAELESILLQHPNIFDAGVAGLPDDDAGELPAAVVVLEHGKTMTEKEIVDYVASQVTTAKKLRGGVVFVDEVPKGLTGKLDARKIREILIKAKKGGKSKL
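Biochemical qHTS of compounds, final roughly 60 µM downward over six points, against 10 nM purified firefly luciferase using Km concentrations of substrates (10 uM D-luciferin, 10 uM ATP) in Tris acetate pH 7.5 buffer; luminescence output.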
ELG1 genotox: inducers of genotoxicity in HEK293T ELG1-luciferase cells. HEK293T ELG1-luciferase reporter, luminescence, 16 h. Potency, µM (titrated, usually from 46 µM), without a hit: at the top dose activity change, positive = activation, most hits filed as activators. 1.3% of 330,000 active; note: % of control where 0% means no effect; nearly all actives have a fitted effect of over 60% in size
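DMSO vehicle served as control against compound-treated ELG1-luciferase HEK293T cells; exposure lasted 16 hr at 37 °C and 5% CO2, followed by ONE-Glo luminescence detection after 30 min.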
SMN2 splice enh: enhancers of SMN2 splice variant expression | HEK293 SMN2-luciferase splicing reporter, luminescence, 30-36 h | Potency, µM (highest dose often 46.1 µM), for the others: at the highest dose activity change, positive = activation, usual class: activators | 2.8% of 210,000 active | AID 1458; note: % of control where 0% means no effect; nearly all actives have a fitted effect of over 55% in size
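HEK293 cells carry an SMN2 […]–luciferase reporter in which exon 7 inclusion puts luciferase in frame. Cells were plated 10-12 h before compound addition, then incubated 30-36 h at 37C. ONE-Glo luminescence was read; sodium butyrate at 4.5 mM final served as control.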
NPC1 promoter act: activators of NPC1 promoter | AID 485313 | Potency, µM (series often up to 9.22 µM), for inactives: at the top dose activation, hits mostly activators | 2.4% of 320,000 active | Huh7 NPC1 promoter luciferase reporter, 24 h; note: % of control where 0% means no effect; nearly all actives have a fitted effect of over 60% in size
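Luminescence read-out of NPC1 promoter-driven luciferase in stably transfected Huh7 cells; compounds delivered in DMSO and left 24 h at 37C, 5% CO2, qHTS titration format.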
Rab9 promoter act: activates the Rab9 promoter; Huh7 Rab9 promoter-luciferase reporter, luminescence, 24 h; Potency, µM (series often up to 9.22 µM), for the others: top-dose activation, negative = inhibition, most hits filed as activators; 2.8% of 320,000 active; AID 485297; note: % of control where 0% means no effect; nearly all actives have a fitted effect of over 60% in size
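Huh7 reporter line, Rab9 promoter upstream of luciferase. Compound exposure 24 h at 37 °C in reduced-serum medium with 10% FBS. Read-out: luminescence.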
An asterisk follows results filed as active; ? = inconclusive; · = no result shown; [ ] = dose if it differs, or a comment. Rows were chosen to be rich in hits. Some 7.4% of all compounds tested hit in one or more screens of this group. Calls come from the whole dose curve; as a rule, active = well fitted curve in the direction sought with a large enough effect; inconclusive = small, poorly fitted or top-dose-only effect, or another doubt; inactive = no such curve, though single readings can be large; an effect the other way counts as inactive or inconclusive. Potency is the fitted concentration of half-maximal effect.

SMILES	p53 reactivation	FLuc modulator	ELG1 genotox	SMN2 splice enh	NPC1 promoter act	Rab9 promoter act
Cc1cccc(C(=O)Nc2ccccc2C(=O)OCC(=O)Nc2ccc(C#N)cc2)c1	?	?	?	16µM*	11%	13%
CCOc1nc(Nc2ccccc2F)nc(OCC)n1	8%	2%	-6%	·	2%	5%
CCC(=O)Nc1cc2nn(-c3ccccc3)nc2cc1Cl	·	0.67µM*	0.52µM*	0.89µM*	0.32µM*	0.28µM*
Cc1c(C(=O)N(C)c2cccc(C(F)(F)F)c2)sc2nc3n(c(=O)c12)CCCCC3	·	13µM*	·	·	·	·
C=CCN1c2ccccc2[C@]23C[C@@H](C(=O)OC)N(S(=O)(=O)c4ccc(C(F)(F)F)cc4)C2=NC(C(=O)OC)=C(C(=O)OC)[C@H]13	·	·	·	-3%[9.22 µM]	·	·
O=C1/C(=C\c2ccco2)SC(=S)N1Cc1ccccc1	-3%	-2%	0%	-32%	24%	1%
Fc1ccc(N2CCN(c3nc4ccccc4c4nc(-c5ccccc5)nn34)CC2)cc1	·	1%	·	-4%	·	·
CCN(CC)c1ccc(-c2nn3c(-c4ccccc4OC)nnc3s2)cc1	-56%	19µM*	-17%	-41%	-18%	-20%
Cc1noc(NS(=O)(=O)c2ccc(NC(=O)/C=C/c3ccc(C(C)C)cc3)cc2)c1C	·	11µM*	1%	·	-1%	-1%
CC(C)C(=O)Nc1cccc(-c2cn3ccsc3n2)c1	13%	15µM*	?	23%	13%	29%
Clc1ccc(CCNc2nc3cc(Cl)c(Cl)cc3n3cnnc23)cc1	·	1%	·	3%	·	·
Cc1ccc(Nc2nc(N)nc(CSc3ncccn3)n2)cc1	?	12µM*	?	13µM*	2.2µM*	2µM*
COc1ccc(-c2cnnc(N/N=C/c3ccc(O)c(O)c3)n2)cc1	?	2.7µM*	12%	?	-13%	-9%
COc1ccc(-c2cc(C(=O)NC(Cc3cc4ccccc4[nH]3)C(=O)O)c(C)o2)cc1OC (centres undefined)	19%	?	16%	·	22%	?
Cc1noc(C)c1C(=O)Nc1nc2ccccc2s1	?	17µM*	?	·	19%	?
CC1CCN(c2csc3ccc(F)cc3c2=O)CC1	·	6µM*	·	·	·	·
COc1cc(C(C)=O)ccc1OCc1cc(C(=O)N2CCSCC2)no1	7%	-3%	3%	·	9%	4%
CC(C)c1ccc(/C=C2\SC(=S)N(CC(=O)NCCCN3CCOCC3)C2=O)cc1	16%	1.3µM*	?	·	6%	0%
N#C/C(=C\Nc1ccc2c(c1)OCCO2)c1nc2ccccc2[nH]1	28%	15µM*	-2%	-29%	?	?
Cc1c(Cl)cccc1NC(=O)Cn1c(=O)nc(-c2ccccc2)c2ccccc21	·	2%	·	·	·	·
O=C(Nc1ccc(NC(=O)c2ccc3c(c2)OCCO3)cc1)c1ccccc1	13%	2%	?	·	-3%	-7%
CCOc1ccc(N2CC(c3nc4ccccc4n3CCCOc3ccc(OC)cc3)CC2=O)cc1 (centres undefined)	·	24µM*	·	7%	·	·
CC1CC(C)CN(c2ncnc3c2cnn3C)C1 (centres undefined)	-2%	2%	4%	-39%	-2%	-5%
CN(Cc1ccccc1)C(=O)c1ccc2c(c1)N(Cc1ccc(Cl)cc1)C(=O)c1ccccc1S2=O (centres undefined)	·	3%	·	12%	·	·
CCC1Oc2ccc(C)cc2N(CC(=O)N2CCCC2)C1=O (centres undefined)	-7%	-4%	-6%	·	1%	15%
SMILES	p53 reactivation	FLuc modulator	ELG1 genotox	SMN2 splice enh	NPC1 promoter act	Rab9 promoter act
CC/C(=N\NC(=O)c1csc(C)c1C)c1cccs1	4%	2.4µM*	?	14µM*	2µM*	1.1µM*
COc1ccccc1C(=O)Nc1nnc(SCC(=O)Nc2ccc3c(c2)oc2ccccc23)s1	19%	1.9µM*	?	22µM*	4µM*	2.8µM*
O=C(Nc1ccc(-c2nc3cccnc3s2)cc1)c1ccc(Br)o1	?	?	2.9µM*	3.2µM*	2.8µM*	4µM*
CCn1c(SCC(=O)c2ccccc2)nnc1-c1cnccn1	7%	21µM*	16µM*	?	?	?
COc1cc(-c2nc(S(=O)(=O)c3ccc(Br)cc3)c(N3CCOCC3)o2)cc(OC)c1OC	·	-2%	·	·	·	·
Cc1ccc(C(=O)O)cc1NC(=O)Nc1ccc2c(c1)OCO2	9%	?	8%	?	13%	18%
CCC1Oc2ccccc2N(CC(=O)N2CCOCC2)C1=O (centres undefined)	7%	2%	0%	·	1%	-1%
Cc1cccc(OCCn2c(=O)sc3ccccc32)c1	?	11µM*	?	13µM*	?	2.8µM*
CCOC(=O)c1ccccc1NC(=O)CSc1nnc(CC)n2c1cc1occc12	·	-2%	·	·	·	·
Cc1ccc(OCC(=O)Nc2ccc(NC(=O)c3ccccc3)cc2)cc1C	2%	-4%	4%	·	2%	13%
N#CCC(=O)N/N=C\c1cc(Br)ccc1OC/C=C/c1ccccc1	20%	-4%	?	·	?	?
CC(=O)Cc1nsc(NC(=O)c2ccc(-c3ccc(F)cc3)o2)n1	1%	6µM*	1%	2%	-2%	16%
